# Experimental data from the supplement of paper PMC10941209.
# Values without a mark were called inactive.
# Tested on: Toxoplasma gondii RH 2F1 tachyzoites (intracellular in HFF)
# Experiment: parasite survival relative to DMSO control; higher = less antiparasitic activity, active = 20 or less
# Conditions: 1 µM; 72 h
# Description: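 Primary single-dose screen of the MMV Pandemic Response Box at 1 uM against T. gondii RH-2F1 (beta-galactosidase) tachyzoites in HFF cells, 72 h at 37 C. Parasite growth read by CPRG absorbance at 570 nm and normalised to DMSO-treated infected controls (% survival); pyrimethamine was the reference drug. The paper calls at least 80% inhibition a hit.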
row,SMILES,parasite survival
1,CONC(=N)c1ccc(-c2ccc(-c3ccc(C(=N)NOC)cc3)o2)cc1,49.7%
2,O=c1[nH]cnc2c1ncn2[C@H]1CC[C@@H](CO)O1,79.3%
3,COc1c(NC(=O)[C@H]2CC[C@@H](COc3ccc([N+](=O)[O-])cc3)CC2)c(F)cc2c(=O)c(C(=O)O)cn(C3CC3)c12,47.7%
4,O=C(O)CCNC(=O)c1ccccc1,50.8%
5,O=C(O)c1cc(-c2ccccc2)nc2ccccc12,67.9%
6,CCn1cc(C(=O)O)c(=O)c2cc(F)c(N3CCNC(C)C3)c(F)c21 (stereo not given),76%
7,COc1ccc(SCC(=O)N2c3ccccc3Sc3ccccc32)cc1,47.4%
8,C[C@H](Cn1cnc2c(N)ncnc21)OCP(=O)(O)O,76.3%
9,O=C(Nc1nnc(-c2ccccc2)o1)c1ccc(F)cc1,52.8%
10,O=C(NN1C(=O)[C@@H]2[C@@H]3C=C[C@@H]([C@H]4C[C@@H]34)[C@@H]2C1=O)c1ccc(C(F)(F)F)cc1,66.1%
11,O=S(=O)(Nc1ccccc1)c1ccc(NC(=S)Nc2ccccc2)cc1,47.2%
12,CC(C)Nc1nc2cc(Cl)c(Cl)cc2n1[C@H]1O[C@@H](CO)[C@H](O)[C@@H]1O,72%
13,Cc1ccn2c(C(=O)NCc3ccccc3)c(C)nc2c1,49.6%
14,Cc1nc2ccc(Cl)cc2c(-c2ccccc2)c1CC(=O)O,79.3%
15,CC(C)(C)NC(=O)[C@@H]1CN(Cc2cnc3occc3c2)CCN1C[C@@H](O)C[C@@H](Cc1ccccc1)C(=O)N[C@H]1c2ccccc2C[C@H]1O,58.1%
16,CC(C)(C)c1ccc(Oc2ccc(N)cc2)cc1,81.4%
17,O=C1[C@H](CC[C@H](O)c2ccc(F)cc2)[C@@H](c2ccc(O)cc2)N1c1ccc(F)cc1,91.5%
18,O=C1c2cccc3cccc(c23)C(=O)N1CC1CO1 (stereo not given),51.9%
19,COc1ccc(COc2cc3oc(=O)c4cc(C(C)O)ccc4c3cc2OC)cc1 (stereo not given),57%
20,CN(C/C=C/C#CC(C)(C)C)Cc1cccc2ccccc12,41.6%

row,SMILES,parasite survival
1,CC1(C)[C@H](C(=O)O)N2C(=O)C[C@H]2S1(=O)=O,35.7%
2,COc1ccc2sc3c(c2c1)NC(C)CNC3=O (stereo not given),6.94% (active)
3,COc1cc(C)c2c(Oc3cccc(C(F)(F)F)c3)c(OC)cc(NC(C)CCCN)c2n1 (stereo not given),27.2%
4,O=C(c1cc(O)nc2ccccc12)N1CCN(c2ccccc2)CC1,77.5%
5,COc1nc2ccc(Br)cc2cc1[C@@H](c1ccccc1)[C@@](O)(CCN(C)C)c1cccc2ccccc12,14% (active)
6,COC1CC2CCC(C)C(O)(O2)C(=O)C(=O)N2CCCCC2C(=O)OC(C(C)CC2CCC(OCCO)C(OC)C2)CC(=O)C(C)/C=C(\C)C(O)C(OC)C(=O)C(C)CC(C)/C=C/C=C/C=C/1C (stereo not given),56.8%
7,C[N+]1(C)CCCC(OC(=O)C(O)(c2ccccc2)c2ccccc2)C1 (stereo not given),61.6%
8,CCN(CC)CCn1c(=N)n(CC(O)COc2ccc(Cl)cc2Cl)c2ccccc21 (stereo not given),26.7%
9,CC1CN(c2ncnc3c2c(-c2ccccc2)cn3-c2ccc(F)cc2)CC(C)O1 (stereo not given),34.4%
10,Cc1ccc(N2CCC(CCOc3ccc(S(C)(=O)=O)cc3)CC2)nn1,73.2%
11,c1ccc(Cn2c(-c3ccccn3)nc3ccccc32)cc1,61.7%
12,CC[C@@]1(O)C(=O)OCc2c1cc1n(c2=O)Cc2cc3c(CN(C)C)c(O)ccc3nc2-1,50.5%
13,COCCn1cnc2c(O)nc(Nc3ccccc3)nc21,67%
14,CCCC1(C2CC2)c2cc(Cl)ccc2NC(=O)N1C (stereo not given),70.4%
15,CCNC(=O)Nc1cc(-c2ccccc2)c(-c2cncc(C(=O)O)c2)cn1,33%
16,NC(=O)[C@@H]1CC[C@@H]2CN1C(=O)N2OS(=O)(=O)O,39%
17,CC(=O)N1c2ccccc2NC2=C(C(=O)CC(C)(C)C2)C1c1ccc(OCc2ccccc2)cc1 (stereo not given),46.7%
18,NC[C@H]1OB(O)c2c(OCCCO)cccc21,54.2%
19,NC(=O)C(c1ccccc1)(c1ccccc1)[C@H]1CCCN(CCc2ccc3c(c2)CCO3)C1,67%
20,CCc1cc(CCCOc2c(C)cc(-c3noc(C(F)(F)F)n3)cc2C)on1,55.4%
